Most compounds without a hit are left out; they make up all but 4.8% or so of the library.
DAX1 inh-1 = inhibitors of human orphan nuclear receptor DAX1 (NR0B1); inhibition, % at 6.75 µM; 340,000 compounds, 0.99% hits; HEK293 Gal4-DAX1 luciferase reporter, luminescence; P51843;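 active means inhibition above the mean over all tested compounds plus 3 SD, cut at about 4.2% in these data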;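 further: 0% = DAX1-transfected cells with DMSO and 100% = empty-vector control cells with DMSO; inhibition shows as a rise in luminescence from relieved DAX1 repression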
hgDAF-12 ag = agonists of H. glycines DAF-12 nuclear receptor | activation, % at 6.8 µM | HEK293 GAL4-hgDAF12 UAS-luciferase reporter, agonist luminescence; normalized to butyrate control | 370,000 compounds, 1.8% hits | AID 687014;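 active means activation above a cutoff set at the mean of all screened compounds plus 3 SD, cut at about 10% in these data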;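 further: 0% = DMSO wells and 100% = sodium butyrate wells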
ssDAF12 agonist = S. stercoralis DAF-12 activation, primary screen. 370,000 compounds, 1% hits. activation, % at 6.8 µM. HEK293 ssDAF-12/GRIP1 lit1-tk-luc reporter, luminescence; % of 3 µM dafachronic acid response. AID 652126;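 active means activation above the mean over all tested compounds plus 3 SD, cut at about 0.9% in these data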;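 further: 0% = DMSO-only wells and 100% = 3 µM delta7-dafachronic acid wells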
DAX1 inh-2 = DAX1 (NR0B1) inhibition, primary screen; inhibition, % at 6.8 µM; HEK293T StAR-luciferase reporter, SF-1/DAX-1 repression relief; AID 652010; 370,000 compounds, 1.1% hits;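 active means inhibition above the mean over all tested compounds plus 3 SD, cut at about 3.6% in these data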;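 further: 0% = DAX-1 cells with DMSO and 100% = cells lacking DAX-1 with DMSO; higher inhibition means more luminescence from relief of DAX-1 repression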
hcDAF12 agonist = activates DAF-12 receptor from parasite H. contortus; HEK293 hcDAF-12 lit1-tk-luc reporter, luminescence; 0% DMSO, 100% Δ7-dafachronic acid; activation, % at 6.8 µM; 370,000 compounds, 1.4% hits; AID 652067;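 active means activation above the mean of all tested compounds plus 3 SD, cut at about 5.5% in these data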;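 further: 100% = response to 3 µM Δ7-dafachronic acid high control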
SMARCA2 act = activators of SMARCA2 function; activation, % at 9.1 µM; MG213 cells, MMTV-luciferase reporter, dexamethasone, overnight; 370,000 compounds, 1% hits; in the data active means activation above about 7.8%;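 further: 0% = vehicle wells and 100% = reference activator wells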
DAX1 inh confirm = confirmation of human DAX1 (NR0B1) inhibitors | shares compounds with DAX1 inh-2 | HEK293T StAR-promoter luciferase reporter, SF-1/DAX-1 repression | inhibition, % at 6.8 µM | 2,400 compounds, 87% hits;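 active means inhibition above the average of every tested compound plus 3 SD, cut at about 3.8% in these data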;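 further: 0% = DAX-1 cells with DMSO and 100% = no DAX-1 control cells with DMSO; active compounds raise luminescence by relieving repression of the StAR reporter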
Target sequence (P51843 whole entry, looked up): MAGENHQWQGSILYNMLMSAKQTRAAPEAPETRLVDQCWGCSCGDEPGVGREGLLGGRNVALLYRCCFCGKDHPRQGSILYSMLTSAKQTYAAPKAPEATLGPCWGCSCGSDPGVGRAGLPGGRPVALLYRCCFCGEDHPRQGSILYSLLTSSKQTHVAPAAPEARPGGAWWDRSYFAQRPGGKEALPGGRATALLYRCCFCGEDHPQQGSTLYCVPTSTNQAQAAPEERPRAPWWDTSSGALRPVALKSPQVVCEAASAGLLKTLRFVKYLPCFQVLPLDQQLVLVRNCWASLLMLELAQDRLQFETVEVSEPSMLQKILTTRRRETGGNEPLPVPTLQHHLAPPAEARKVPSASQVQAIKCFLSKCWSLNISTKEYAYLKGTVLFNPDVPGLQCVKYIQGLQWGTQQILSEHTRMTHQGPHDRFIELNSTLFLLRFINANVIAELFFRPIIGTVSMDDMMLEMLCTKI
SF1 mutant ctr = nonselective inhibitor or artifact in SF-1 mutant DAX1 counter-screen; 2,400 compounds, 78% hits; AID 652136; inhibition, % at 6.8 µM; shares compounds with DAX1 inh-2; HEK293 StAR-luciferase, SF-1 AF2 mutant, luminescence;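 active means inhibition above the mean of all tested compounds plus 3 SD, cut at about 3% in these data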;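 further: 0% = DAX-1 transfected cells with DMSO and 100% = cells without DAX-1 with DMSO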
* hit, by the source's call; . = no result shown.

SMILES	DAX1 inh-1	hgDAF-12 ag	ssDAF12 agonist	DAX1 inh-2	hcDAF12 agonist	SMARCA2 act	DAX1 inh confirm	SF1 mutant ctr
Cc1ccc(/C(O)=C2\C(=O)C(=O)N(c3cc(C)on3)C2c2cccc(Cl)c2)cc1 (configuration not stated)	0	0	0	0	-1	3	.	.
Nc1ccc(C(=O)Nc2nccs2)cc1	1	10	-1	4.8*	3	3	5.1*	4.7*
COc1cc(SC)ccc1C(=O)Nc1ccc(Cl)cn1	0	12*	1	5.3*	5	7	-2	-4
CCn1c(=O)[nH]c2cc(Cl)c(Cl)cc21	2	0	-1	1	-1	-1	.	.
Cc1cs/c(=N/C(=S)Nc2ccccc2)n1C	3	13*	0.9*	5.6*	2	1	12*	5.8*
CCCc1nnc(NC(=O)CSc2nc3ccccc3[nH]2)s1	3	0	0	0	1	0	.	.
COc1cc(/C=C2\SC(=S)N(CCCCC(=O)O)C2=O)ccc1OS(=O)(=O)c1ccc(C)cc1	1	-4	-1	5.9*	0	-2	6.2*	5.8*
COc1ccc(Cc2c(-c3ccc(C)cc3)nc3ccc(Cl)cn23)c(C)c1	.	13*	0	5.7*	2	0	6.5*	4.9*
O=C(N/N=C/C(Br)=C/c1ccccc1)c1n[nH]c2c1CCC2	-2	.	.	.	.	.	.	.
CC(OC(=O)CC1CCCC1)C(=O)Nc1ccc(S(N)(=O)=O)cc1 (configuration not stated)	-1	1	-1	4.9*	0	-3	2	1
Cn1c(=O)c(=O)n(C)c2cc(S(=O)(=O)N3CCN(c4ccccc4Cl)CC3)ccc21	.	7	0	0	0	2	.	.
O=C(NCCc1ccccc1)c1ccccc1[N+](=O)[O-]	0	3	-1	0	0	3	.	.
S=C(Nc1nc2c(s1)CCCC2)NC1CC1	1	10	0	5.3*	3	1	6.4*	4.3*
NC(=O)c1c(-c2ccccc2)oc2ccc(O)cc12	0	-2	-1	0	-1	7	.	.
COc1ccc(-c2cc3cc(OC)c(OC)cc3cn2)cc1	1	3	-1	0	0	7	.	.
CC1(C)CC(=O)C2=C(C1)Nc1cc3c(cc1C2c1ccc(F)cc1)OCO3 (configuration not stated)	0	1	-1	0	0	0	.	.
O=C(Nc1ccc(F)cc1F)c1csc(-c2cccs2)n1	3	13*	2.1*	7.0*	5	7	9.3*	6.7*
Cc1ccc(C)c(NC(=O)CN(C)C(=O)c2cc3ccccc3oc2=O)c1	1	6	0	5.9*	3	1	6.8*	5.6*
OC[C@H]1O[C@H](c2nc(-c3nc(-c4cccs4)no3)cs2)C[C@@H]1O	.	12*	0	4.8*	3	2	5.7*	3
CCn1c(SCC(=O)Nc2ccc(C)cc2)nc2sc3c(c2c1=O)CCN(C)C3	1	0	-1	-3	-2	1	.	.
CSc1nc(N)nc2c1ncn2CC(=O)NCCCc1ccccc1	-3	-3	-1	-2	-3	-3	.	.
COc1ccc(NC(=S)Nc2cccc3ccccc23)cc1OC	1	0	0	-2	3	-1	.	.
C=CCN(CC=C)C(=S)NC(=O)/C=C/c1ccc(OC)cc1	-1	0	1.4*	0	0	-2	.	.
Cc1ccc(C(=O)N/N=C\c2ccc3c(c2)OCO3)cn1	0	1	-1	0	0	1	.	.
Cc1nc2cc(NC(=O)Nc3nccs3)ccc2n1C	1	11*	0	4.6*	4	3	15*	8.5*
SMILES	DAX1 inh-1	hgDAF-12 ag	ssDAF12 agonist	DAX1 inh-2	hcDAF12 agonist	SMARCA2 act	DAX1 inh confirm	SF1 mutant ctr
N#Cc1ccc2nc(-c3ccc(CN4CCC(n5cc(-c6ccccc6)[nH]c5=O)CC4)cc3)c(-c3ccccc3)nc2c1	.	0	-1	-3	-2	-1	.	.
CC1CCc2sc(C(=O)NC(C)C3CCCO3)cc2C1 (configuration not stated)	0	6	0	5.3*	-1	3	4.3*	2
O=C(Nc1ccc(Cl)c(Cl)c1)N1CCC(N2CCCCC2)CC1	1	0	-2	1	-1	0	.	.
Cc1onc(-c2c(F)cccc2Cl)c1C(=O)NC1CCCCCC1	-1	-1	-1	0	-2	2	.	.
CCOC(=O)CC(=O)CSc1nc2ccc(OC)cc2cc1C	0	3	1.7*	1	0	-4	.	.
Nc1c(C(=O)Nc2ccc3c(c2)OCCO3)nnn1Cc1ccccc1Cl	0	7	-1	7.0*	2	1	9.1*	5.5*
CCOC(=O)c1cccc(NC(=O)/C=C/c2ccc3c(c2)OCO3)c1	-5	2	-2	0	-3	-1	.	.
O=C(O)[C@H](Cc1ccccc1)N1Cc2ccccc2C1=O	1	1	-1	1	2	-1	.	.
CN=C(C)/C(C(=O)OC)=C(/O)c1c(F)cccc1F	-2	-1	-1	0	1	-3	.	.
Oc1c(Br)cc(Br)cc1CNn1cnnc1	1	-1	-1	0	-1	1	.	.
COc1ccc(/C=N/NC(=O)CNC(=O)C2COc3ccccc3O2)cc1OC (configuration not stated)	0	1	-1	0	-1	6	.	.
CCCCC[C@H](C)N1C[C@H](COCc2ccccc2)Oc2cc(N3CCC[C@@H]3COC)ccc2S1(=O)=O	.	1	-1	5.4*	1	-4	0	-1
NC1=NC(=O)C(=Cc2ccccc2)S1	0	3	-1	0	0	0	.	.
O=C(CN(C(=O)c1csnn1)c1cccc(Cl)c1)NCCc1ccccc1	0	1	-1	0	-2	-2	.	.
Cc1c(C(=O)OCC(C)C)[nH]c2c1C(=O)CC(c1ccco1)C2 (configuration not stated)	-2	-5	-1	6.3*	-2	-3	9.0*	-8
Cn1cccc1/C=N/NC(=O)c1cccs1	2	11*	0	5.5*	1	5	5.7*	3.7*

Screening data deposited in PubChem BioAssay by The Scripps Research Institute Molecular Screening Center.
